Among the data in PubChem BioAssay (Tox21) are Potency values, retold here.

SMILES strings stand for the structures. Inconclusive results are not listed. Calls of active or inactive are those of the source. Unless noted, the call rests on the fitted dose curve; in most records, active means well fitted curve in the direction sought with a large enough effect in the repeat runs; inconclusive means weak or mixed curves; inactive means no such curve, though single readings can be large; an effect the other way counts as inactive or inconclusive.

Test [1] in a line: qHTS assay to identify small molecule antagonists of the glucocorticoid receptor (GR) signaling pathway - cell viability counter screen (AID 720693). Further: nearly all actives have a fitted effect of over 55% in size. Further: potency means the concentration at half of the fitted maximal effect.
A short description of test [2]: qHTS assay for identifying genotoxic compounds that show differential cytotoxicity against isogenic chicken DT40 cell lines with known DNA damage response pathways - wild type cell line (AID 743012). Further: nearly all actives have a fitted effect of over 60% in size. Further: potency means the concentration at half of the fitted maximal effect. An outline of the steps: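 Using parental DT40 (300 cells/well), compounds delivered in DMSO incubate 40 h at 37 C/5% CO2. CellTiter-Glo reagent then stands 30 min at room temperature, and luminescence gives cell viability.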

Test [3] is described as follows: qHTS assay for identifying genotoxic compounds that show differential cytotoxicity against isogenic chicken DT40 cell lines with known DNA damage response pathways - Rev3 mutant cell line (AID 743014). Further: nearly all actives have a fitted effect of over 55% in size. Further: potency means the concentration at half of the fitted maximal effect.
Test [4] can be described thus: qHTS assay for identifying genotoxic compounds that show differential cytotoxicity against isogenic chicken DT40 cell lines with known DNA damage response pathways - Rad54/Ku70 mutant cell line (AID 743015). Further: nearly all actives have a fitted effect of over 60% in size. Further: potency means the concentration at half of the fitted maximal effect.
Test [5] can be described thus: qHTS assay to identify small molecule antagonists of the androgen receptor (AR) signaling pathway using the MDA cell line - cell viability counter screen (AID 743041; further: nearly all actives have a fitted effect of over 45% in size; further: potency means the concentration at half of the fitted maximal effect). Put shortly: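 MDA-kb2 AR-luc human breast carcinoma cells (MMTV-luciferase, AR/GR responsive) were treated with compounds plus R1881 agonist for 16 h at 37 °C. Viability was read as CellTiter-Fluor fluorescence in the same wells as the reporter assay.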

The nature of test [6]: qHTS assay to identify small molecule antagonists of the androgen receptor (AR) signaling pathway - cell viability counter screen (AID 743033; further: nearly all actives have a fitted effect of over 45% in size; further: potency means the concentration at half of the fitted maximal effect).
For test [7], the target named is Androgen receptor (Homo sapiens) (UniProt P10275). As to the kind of experiment: qHTS assay to identify small molecule agonists of the androgen receptor (AR) signaling pathway using the MDA cell line (AID 743040; further: nearly all actives have a fitted effect of over 20% in size; further: potency means the concentration at half of the fitted maximal effect). An outline of the steps:
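MDA-kb2 breast carcinoma cells stably carrying an MMTV-driven luciferase reporter (AR- and GR-responsive) were seeded and held 5 h at 37C, 0% CO2, then exposed to compounds in DMSO for 16 h. Luminescence was read 30 min after ONE-Glo addition.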

Test [8] has the same target. Description: qHTS assay to identify small molecule antagonists of the androgen receptor (AR) signaling pathway using the MDA cell line (AID 743042; further: nearly all actives have a fitted effect of over 55% in size; further: potency means the concentration at half of the fitted maximal effect). An outline of the steps:
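MDA-kb2 cells (human breast carcinoma, stably carrying an MMTV-luciferase reporter responsive to AR and GR) were plated at 3,000 cells/well and preincubated 5 hr at 37C, then given compound plus R1881 agonist for 16 h. ONE-Glo luminescence was read.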

The target is the same in test [9]. Description: qHTS assay to identify small molecule antagonists of the androgen receptor (AR) signaling pathway (AID 743035; active means well fitted inhibition curve with a large enough effect in the signal ratio in the repeat runs, not every such curve was filed as active; the % refers to the signal ratio). An outline of the steps:
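Using qHTS, AR-UAS-bla GripTite HEK293 cells received compound, then R1881, and were cultured 16 h at 37C/5% CO2 before a 2 h room-temperature LiveBLAzer B/G FRET substrate step and fluorescence measurement.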

Androgen receptor (Homo sapiens), sequence (P10275 whole entry, looked up): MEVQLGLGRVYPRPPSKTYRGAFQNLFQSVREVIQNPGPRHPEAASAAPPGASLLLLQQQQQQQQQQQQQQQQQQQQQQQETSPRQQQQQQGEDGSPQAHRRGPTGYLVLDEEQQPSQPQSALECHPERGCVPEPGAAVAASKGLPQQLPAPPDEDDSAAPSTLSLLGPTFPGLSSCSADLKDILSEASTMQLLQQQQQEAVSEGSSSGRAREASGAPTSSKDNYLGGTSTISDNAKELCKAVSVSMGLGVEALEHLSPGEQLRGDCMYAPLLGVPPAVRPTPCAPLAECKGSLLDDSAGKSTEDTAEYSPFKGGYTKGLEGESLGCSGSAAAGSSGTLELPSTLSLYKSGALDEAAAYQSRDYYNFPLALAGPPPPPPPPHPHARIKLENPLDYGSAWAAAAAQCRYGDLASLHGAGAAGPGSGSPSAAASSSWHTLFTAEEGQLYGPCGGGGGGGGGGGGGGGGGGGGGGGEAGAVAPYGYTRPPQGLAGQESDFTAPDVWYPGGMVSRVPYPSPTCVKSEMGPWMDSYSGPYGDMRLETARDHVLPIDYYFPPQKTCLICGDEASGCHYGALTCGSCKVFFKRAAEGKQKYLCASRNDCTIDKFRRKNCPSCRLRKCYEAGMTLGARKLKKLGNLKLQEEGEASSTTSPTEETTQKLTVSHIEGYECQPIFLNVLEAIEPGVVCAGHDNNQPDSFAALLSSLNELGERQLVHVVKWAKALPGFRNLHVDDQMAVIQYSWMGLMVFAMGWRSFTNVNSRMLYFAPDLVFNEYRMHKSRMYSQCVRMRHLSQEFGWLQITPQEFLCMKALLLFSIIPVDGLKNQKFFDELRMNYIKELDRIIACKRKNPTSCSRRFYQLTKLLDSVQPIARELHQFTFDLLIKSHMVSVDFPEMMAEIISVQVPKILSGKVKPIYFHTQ

As to `CC(C)(C)CC(C)(C)c1cc(Cc2cc(C(C)(C)CC(C)(C)C)cc(-n3nc4ccccc4n3)c2O)c(O)c(-n2nc3ccccc3n2)c1`, the Potency result in test [1], in [2], in test [3], in test [4] and in [5] was “inactive” throughout.

For `Cc1c(N)nc(C(CC(N)=O)NCC(N)C(N)=O)nc1C(=O)NC(C(=O)NC(C)C(O)C(C)C(=O)NC(C(=O)NCCc1nc(-c2nc(C(=O)NCCCN[C@@H](C)c3ccccc3)cs2)cs1)C(C)O)C(O[C@@H]1O[C@@H](CO)[C@@H](O)[C@H](O)[C@@H]1O[C@H]1O[C@H](CO)[C@@H](O)[C@H](OC(N)=O)[C@@H]1O)c1cnc[nH]1` (some centres not stated), the Potency result in test [1] and in test [5] was “inactive” each time. Besides, the Potency was 1.19 µM (active) in test [2], 0.944 µM (active) in test [3] and 0.0531 µM (active) in test [4].

Consider `C/C1=C2N=C(/C=C3N=C(/C(C)=C4\[N-]C(C(CC(N)=O)C4(C)CCC(=O)NCC(C)OP(=O)([O-])OC4C(CO)OC(n5cnc6cc(C)c(C)cc65)C4O)C4(C)N=C1C(CCC(N)=O)C4(C)CC(N)=O)C(CCC(N)=O)C\3(C)C)C(CCC(N)=O)C/2(C)CC(N)=O.[CH3-].[Co+3]` (configuration not stated), for which the Potency entry in test [1], in [2], in test [3] and in test [6] was “inactive” each time. The Potency in test [5] was 23.7 µM (active).

For `C[C@]12CCC(=O)C[C@@H]1CC[C@@H]1[C@@H]2CC[C@]2(C)C=CC[C@@H]12`, the Potency entry in test [1], in test [2], in [3], in [6] and in test [5] was “inactive” throughout.

As for `CCC(C)C(C(=O)OCC[N+](C)(CC)CC)c1ccccc1` (configuration not stated), the Potency entry in test [1] and in test [5] was “inactive” throughout. The Potency was 29.8 µM (active) in [2], 29.8 µM (active) in [3] and 26.6 µM (active) in [4].

With `CCCc1nc(C(C)(C)O)c(C(=O)OCc2oc(=O)oc2C)n1Cc1ccc(-c2ccccc2-c2nn[nH]n2)cc1`, the Potency entry in [1], in [2], in test [3], in test [6] and in [5] was “inactive” each time.

Consider `CCOc1ccc(N=C(C)Nc2ccc(OCC)cc2)cc1`, for which the Potency entry in test [1] and in test [5] was “inactive” in each case. In addition, the Potency in test [2], in [3] and in [4] was 23.7 µM (active) in each case.

Consider `OC[C@H]1OC([S-])[C@H](O)[C@@H](O)[C@@H]1O.[Au+]` (some centres not stated), for which the Potency entry in test [1], in test [3], in test [6] and in test [5] was “inactive” in each case. In addition, the Potency in test [2] is 10.6 µM (active).

Regarding `CCN(CC)CCOCCOC(=O)C(CC)(CC)c1ccccc1`, the Potency entry in test [1] and in [5] was “inactive” each time. The results for the Potency in test [2], in test [3] and in test [4] were 3.35 µM (active), 1.88 µM (active) and 4.73 µM (active), respectively.

On to `Cc1ccccc1CNc1ncnc2c1ncn2[C@@H]1O[C@H](CO)[C@@H](O)[C@H]1O`, for which the Potency result in test [1], in [6] and in test [5] was “inactive” in each case. Also, the Potency in test [2] is 16.8 µM (active); in test [3], 21.1 µM (active).

Take `NC(=O)c1ccc[n+]([C@@H]2O[C@H](COP(=O)([O-])OP(=O)(O)OC[C@H]3O[C@@H](n4cnc5c(N)ncnc54)[C@H](O)[C@@H]3O)[C@@H](O)[C@H]2O)c1`: the Potency entry in test [1], in test [2], in test [3], in test [6], in [7] and in [5] was “inactive” each time. Besides, the Potency result in [8] was “inactive”.

Turning to `CCCC(=O)O[C@]1(C(=O)COC(C)=O)CC[C@H]2[C@@H]3C[C@H](F)C4=CC(=O)C=C[C@]4(C)[C@@]3(F)[C@@H](O)C[C@@]21C`, the Potency result in [1], in test [6] and in [5] was “inactive” each time. For the same compound, the Potency in test [2] is 26.6 µM (active); in [3], 29.8 µM (active).

Regarding `C[C@]12CC[C@@H]3c4ccc(OC(=O)c5ccccc5)cc4CC[C@H]3[C@@H]1CC[C@@H]2O`, the Potency result in [1], in test [6], in test [5] and in test [8] was “inactive” throughout. Further, the Potency in test [2] was 2.98 µM (active); in test [3], 9.44 µM (active); in test [7], 1.33 µM (active).

As for `CCCCC(O)c1ccccc1` (configuration not stated), the Potency entry in test [1], in test [2], in test [3], in test [4] and in [5] was “inactive” in each case.

On to `NC(=O)OCC(O)COc1ccc(Cl)cc1` (configuration not stated), for which the Potency result in test [1], in test [2], in test [3], in test [6] and in test [5] was “inactive” throughout.

As for `S=C=Nc1ccc(N=C=S)cc1`, the Potency result in test [1], in [2], in test [3] and in test [6] was “inactive” throughout.

Take `CCCCCCOc1ccc(C(=N)N(CCCC)CCCC)c2ccccc12`: the Potency in test [1] is 13.4 µM (active); in test [2], 3.76 µM (active); in test [3], 5.31 µM (active); in test [6] it was 15.1 µM (active); in [5], 18.8 µM (active); in test [8] it was 16.8 µM (active). The Potency entry in test [7] was “inactive”.

On to `COc1cc(C[C@@H]2NCCc3cc(O)c(O)cc32)cc(OC)c1OC`, for which the Potency result in [1], in test [2], in [3], in [6] and in test [5] was “inactive” in each case.

On to `O=C(NNCS(=O)(=O)O)c1ccncc1`, for which the Potency result in test [1], in test [2], in test [3], in test [6] and in test [5] was “inactive” each time.

For the compound `CC1=C(/C=C/C(C)=C/C=C/C(C)=C/C(=O)Oc2c(C)c(C)c3c(c2C)CC[C@@](C)(CCC[C@H](C)CCC[C@H](C)CCCC(C)C)O3)C(C)(C)CCC1`, the Potency result in test [1], in [2], in test [3], in test [6] and in test [5] was “inactive” in each case.

With `Cn1nnnc1SCC1=C(C(=O)O)N2C(=O)[C@@H](NC(=O)[C@H](OC=O)c3ccccc3)[C@H]2SC1`, the Potency result in [1], in [2], in test [3], in [6] and in test [5] was “inactive” throughout.

On to `CCCC(=O)Nc1ncnc2c1ncn2[C@@H]1O[C@@H]2COP(=O)(O)O[C@H]2[C@H]1OC(=O)CCC`, for which the Potency entry in test [1], in [2], in test [3], in [6] and in [5] was “inactive” each time.

For the compound `NNc1nnc(Cc2ccncc2)c2ccccc12`, the Potency entry in test [1], in test [2], in [3], in test [6], in test [9] and in test [5] was “inactive” throughout. The Potency result in test [8] was “inactive”.
